Results as given in PubChem BioAssay AID1159580 (chemical genetic matrix, 2015).
Values joined by “and” are separate entries in the source; they are usually repeats but may differ in a detail not shown here. Equal values may be shown once. Among all 5,500 compounds or so, about 2,000 (36%) were called active. Not shown: some 18% with an inconclusive outcome. No stated cut-off is given here; in the data, active means normalized growth mostly below about 0.91 (no sharp cut-off); inconclusive means no clear call, values can overlap the other calls; inactive means mostly above about 0.92. The list shows a part of the results.

Experiment: chemical genetic growth profiling, strain panel (AID 1159580);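 further: tested at 20 µM; growth read once vehicle control cultures reached saturation at 30 °C; 1 = growth at the plate median or of vehicle wells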
Conditions: S. cerevisiae deletion strains, growth OD

Measured: normalized growth

CC1(C)O[C@@H]2CC3C4C[C@H](F)C5=CC(=O)C=C[C@]5(C)[C@@]4(F)[C@@H](O)C[C@]3(C)[C@]2(C(=O)CO)O1 (stereo partly specified)
inactive: locus YAL013W, strain DEP1, stronger effect = lower value 1 | locus YAL021C, strain ccr4, stronger effect = lower value 1.01 | locus YAL026C, strain drs2, stronger effect = lower value 1 | locus YAL030W, strain snc1, stronger effect = lower value 1.01 | locus YBL061C, strain skt5, stronger effect = lower value 1.01 | locus YBR009C, strain hhf1, stronger effect = lower value 1.01 | locus YBR021W, strain FUR4, stronger effect = lower value 0.995 | locus YBR023C, strain chs3, stronger effect = lower value 1.03 | locus YBR171W, strain sec66, stronger effect = lower value 1.02 | locus YBR229C, strain ROT2, stronger effect = lower value 0.999 | locus YBR231C, strain swc5, stronger effect = lower value 1.01 | locus YBR279W, strain paf1, stronger effect = lower value 1.05 | locus YCL011C, strain gbp2, stronger effect = lower value 1.03 | locus YCL016C, strain dcc1, stronger effect = lower value 1.02 | locus YCL029C, strain bik1, stronger effect = lower value 1.01 | locus YCL061C, strain MRC1, stronger effect = lower value 1.03 | locus YCL069W, strain vba3, stronger effect = lower value 1.02 | locus YCR088W, strain abp1, stronger effect = lower value 1.01 | locus YDL005C, strain med2, stronger effect = lower value 1.02 | locus YDL035C, strain GPR1, stronger effect = lower value 0.982 | locus YDL040C, strain nat1, stronger effect = lower value 1.01 | locus YDL074C, strain BRE1, stronger effect = lower value 1 | locus YDL101C, strain DUN1, stronger effect = lower value 1.01 | locus YDL185W, strain tfp1, stronger effect = lower value 1.01 | locus YDL192W, strain arf1, stronger effect = lower value 1.01 | locus YDR001C, strain nth1, stronger effect = lower value 1.02 | locus YDR069C, strain doa4, stronger effect = lower value 1 | locus YDR101C, strain arx1, stronger effect = lower value 0.988 | locus YDR137W, strain rgp1, stronger effect = lower value 1.02 | locus YDR159W, strain sac3, stronger effect = lower value 0.973 | locus YDR162C, strain NBP2, stronger effect = lower value 0.993 | locus YDR195W, strain ref2 1.01 | locus YDR297W, strain sur2, stronger effect = lower value 1.01 | locus YDR318W, strain mcm21, stronger effect = lower value 1.02 | locus YDR334W, strain swr1, stronger effect = lower value 1.01 | locus YDR335W, strain msn5, stronger effect = lower value 1.02 | locus YDR388W, stronger effect = lower value 1.01 | locus YDR392W, strain spt3, stronger effect = lower value 0.975 | locus YDR502C, strain sam2, stronger effect = lower value 1.01 | locus YEL003W, strain gim4, stronger effect = lower value 1 | locus YEL037C, strain rad23, stronger effect = lower value 1.01 | locus YEL061C, strain CIN8 (second series), stronger effect = lower value 1.02 | locus YEL061C, strain CIN8, stronger effect = lower value 0.992 | locus YER015W, strain faa2, stronger effect = lower value 1.01 | locus YER016W, strain bim1, stronger effect = lower value 1.01 | locus YER110C, stronger effect = lower value 1.02 | locus YER111C, strain swi4, stronger effect = lower value 1.01 | locus YER155C, strain BEM2 (second series), stronger effect = lower value 1.02 | locus YER155C, strain BEM2, stronger effect = lower value 0.997 | locus YER167W, strain BCK2, stronger effect = lower value 1 | locus YFR010W, strain ubp6, stronger effect = lower value 1.01 | locus YGL078C, strain dbp3, stronger effect = lower value 1.02 | locus YGL086W, strain mad1, stronger effect = lower value 0.992 | locus YGL167C, strain pmr1, stronger effect = lower value 1.01 | locus YGL173C, strain kem1, stronger effect = lower value 1.01 | locus YGL227W, strain vid30, stronger effect = lower value 1.02 | locus YGL240W, strain doc1, stronger effect = lower value 0.997 | locus YGL248W, strain PDE1, stronger effect = lower value 1.01 | locus YGL253W, strain hxk2, stronger effect = lower value 1.01 | locus YGR078C, strain PAC10, stronger effect = lower value 0.994 | locus YGR135W, strain pre9, stronger effect = lower value 1.07 | locus YGR252W, strain gcn5, stronger effect = lower value 1.07 | locus YHR013C, strain ard1, stronger effect = lower value 1.05 | locus YHR027C, strain rpn1, stronger effect = lower value 1.01 | locus YHR030C, strain SLT2, stronger effect = lower value 0.99 and 0.972 | locus YHR079C, strain IRE1 (second series), stronger effect = lower value 1.01 | locus YHR079C, strain IRE1, stronger effect = lower value 0.969 | locus YHR094C, strain hxt1, stronger effect = lower value 1.02 | locus YHR129C, strain ARP1, stronger effect = lower value 0.997 | locus YHR142W, strain chs7, stronger effect = lower value 1.03 | locus YHR200W, strain rpn10, stronger effect = lower value 1.02 | locus YIL066C, strain RNR3, stronger effect = lower value 0.993 | locus YIL073C, strain SPO22, stronger effect = lower value 1.02 | locus YIL125W, strain kgd1, stronger effect = lower value 1.01 | locus YIR030C, strain dcg1, stronger effect = lower value 1.02 | locus YJL092W, strain hpr5, stronger effect = lower value 1.02 | locus YJL095W, strain BCK1 (second series), stronger effect = lower value 1.02 | locus YJL095W, strain BCK1, stronger effect = lower value 1.01 and 0.978 | locus YJL115W, strain asf1, stronger effect = lower value 1.01 | locus YJL129C, strain trk1, stronger effect = lower value 1.02 | locus YJL134W, strain LCB3, stronger effect = lower value 1 | locus YJL154C, strain vps35, stronger effect = lower value 1.01 | locus YJL164C, strain tpk1, stronger effect = lower value 1.01 | locus YJL166W, strain qcr8, stronger effect = lower value 1.03 | locus YJL168C, strain set2, stronger effect = lower value 1.02 | locus YJL187C, strain SWE1 (second series), stronger effect = lower value 0.999 | locus YJL187C, strain SWE1, stronger effect = lower value 1.01 | locus YJR043C, strain POL32, stronger effect = lower value 0.988 | locus YJR066W, strain TOR1, stronger effect = lower value 0.952 | locus YJR075W, strain HOC1, stronger effect = lower value 0.994 | locus YKL009W, strain mrt4, stronger effect = lower value 0.996 | locus YKL068W, stronger effect = lower value 1.01 | locus YKL085W, strain MDH1 (second series), stronger effect = lower value 1.01 | locus YKL085W, strain MDH1, stronger effect = lower value 1.01 | locus YKL160W, strain elf1, stronger effect = lower value 1.03 | locus YKL190W, strain CNB1, stronger effect = lower value 0.994 | locus YKR001C, strain vps1, stronger effect = lower value 1 | locus YKR026C, strain gcn3, stronger effect = lower value 1.01 | locus YKR091W, strain srl3, stronger effect = lower value 1.01 | locus YLL001W, strain dnm1, stronger effect = lower value 1.01 | locus YLL026W, stronger effect = lower value 1.01 | locus YLL041C, strain sdh2, stronger effect = lower value 1.01 | locus YLR027C, strain aat2, stronger effect = lower value 1.01 | locus YLR039C, strain RIC1, stronger effect = lower value 1.05 | locus YLR058C, strain SHM2, stronger effect = lower value 1.01 | locus YLR102C, strain apc9, stronger effect = lower value 1.02 | locus YLR113W, strain HOG1, stronger effect = lower value 0.994 | locus YLR221C, strain rsa3, stronger effect = lower value 1.02 | locus YLR258W, strain gsy2, stronger effect = lower value 1.01 | locus YLR262C, strain YPT6 (second series), stronger effect = lower value 1.04 | locus YLR262C, strain YPT6, stronger effect = lower value 0.968 | locus YLR268W, strain sec22, stronger effect = lower value 1.01 | locus YLR320W, strain mms22, stronger effect = lower value 1.04 | locus YLR330W, strain CHS5, stronger effect = lower value 1 | locus YLR342W, strain FKS1 (second series), stronger effect = lower value 1.01 | locus YLR342W, strain FKS1, stronger effect = lower value 1.02 | locus YLR357W, strain rsc2, stronger effect = lower value 1.01 | locus YLR370C, strain arc18, stronger effect = lower value 1.01 | locus YLR371W, strain rom2, stronger effect = lower value 1.01 | locus YLR384C, strain iki3, stronger effect = lower value 1.02 | locus YLR418C, strain cdc73, stronger effect = lower value 1.03 | locus YML016C, strain PPZ1, stronger effect = lower value 0.998 | locus YML032C, strain rad52, stronger effect = lower value 1.01 | locus YML120C, strain ndi1, stronger effect = lower value 1.03 | locus YML124C, strain tub3, stronger effect = lower value 1.01 | locus YMR058W, strain fet3, stronger effect = lower value 1.01 | locus YMR078C, strain ctf18, stronger effect = lower value 1.01 | locus YMR125W, strain sto1, stronger effect = lower value 1.03 | locus YMR129W, stronger effect = lower value 1.01 | locus YMR205C, strain PFK2, stronger effect = lower value 1.01 | locus YMR223W, strain ubp8, stronger effect = lower value 1.04 | locus YMR231W, strain pep5, stronger effect = lower value 1.01 | locus YMR307W, strain GAS1, stronger effect = lower value 0.967 | locus YNL067W, strain RPL9B, stronger effect = lower value 0.993 | locus YNL071W, strain lat1, stronger effect = lower value 1.02 | locus YNL128W, strain TEP1, stronger effect = lower value 1.01 | locus YNL183C, strain NPR1, stronger effect = lower value 0.975 | locus YNL209W, strain ssb2, stronger effect = lower value 1.02 | locus YNL233W, strain BNI4, stronger effect = lower value 1 | locus YNL248C, strain rpa49, stronger effect = lower value 1.01 | locus YNL250W, strain rad50, stronger effect = lower value 1.05 | locus YNL271C, strain bni1, stronger effect = lower value 1.02 | locus YNL298W, strain CLA4, stronger effect = lower value 1.01 | locus YNL307C, strain MCK1, stronger effect = lower value 1.03 | locus YNL322C, strain KRE1 (second series), stronger effect = lower value 1.03 | locus YNR049C, strain mso1, stronger effect = lower value 1 | locus YNR052C, strain pop2, stronger effect = lower value 1.01 | locus YOL012C, strain htz1 0.765 | locus YOL147C, strain pex11, stronger effect = lower value 1.02 | locus YOR001W, strain rrp6, stronger effect = lower value 0.98 | locus YOR061W, strain CKA2, stronger effect = lower value 1.01 | locus YOR069W, strain VPS5, stronger effect = lower value 1 | locus YOR070C, strain gyp1, stronger effect = lower value 1.03 | locus YOR080W, strain dia2, stronger effect = lower value 1.02 | locus YOR083W, strain WHI5, stronger effect = lower value 1.04 | locus YOR106W, strain vam3, stronger effect = lower value 1.04 | locus YOR136W, strain idh2, stronger effect = lower value 1.01 | locus YOR144C, strain elg1, stronger effect = lower value 1.01 | locus YOR184W, strain ser1, stronger effect = lower value 1.02 | locus YOR231W, strain MKK1, stronger effect = lower value 0.986 | locus YOR265W, strain rbl2, stronger effect = lower value 1.01 | locus YOR270C, strain vph1, stronger effect = lower value 1.04 | locus YOR290C, strain snf2, stronger effect = lower value 0.985 | locus YOR316C, strain cot1, stronger effect = lower value 1.01 | locus YPL051W, strain arl3, stronger effect = lower value 1.01 | locus YPL055C, strain LGE1, stronger effect = lower value 0.996 | locus YPL078C, strain atp4, stronger effect = lower value 1.02 | locus YPL106C, strain sse1, stronger effect = lower value 1.01 | locus YPL240C, strain hsp82, stronger effect = lower value 1.01 | locus YPL241C, strain CIN2, stronger effect = lower value 1 | locus YPL256C, strain CLN2, stronger effect = lower value 0.987 | locus YPR119W, strain clb2, stronger effect = lower value 1.02 | locus YPR141C, strain kar3, stronger effect = lower value 1.01 | locus YPR163C, strain tif3, stronger effect = lower value 1.02 | locus YPR167C, strain met16, stronger effect = lower value 1.01 | strain wtn01, stronger effect = lower value 1.01
